Measurements as given in PubChem BioAssay (Tox21).
Records with an inconclusive call do not appear. Calls of active or inactive are those of the source. Unless noted, the call rests on the fitted dose curve; in most records, active means well fitted curve in the direction sought with a large enough effect in the repeat runs; inconclusive means weak or mixed curves; inactive means no such curve, though single readings can be large; an effect the other way counts as inactive or inconclusive.

Assays:
[1] = qHTS assay to identify small molecule agonists of the vitamin D receptor (VDR) signaling pathway - cell viability counter screen (AID 743224); further: series mostly up to about 63 µM; on the % scale 0 is the no-effect control and ±100 the full control effect; nearly all actives have a fitted effect of over 50% in size
Procedure, shortened: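 Compounds were pin-transferred onto VDR-bla cells plated 4 h earlier; following 16 h incubation at 37C, cell viability was quantified by CellTiter-Glo luminescence after 30 min at room temperature.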

[2] = qHTS assay to identify small molecule antagonists of the vitamin D receptor (VDR) signaling pathway - cell viability counter screen (AID 743225); further: on the % scale 0 is the no-effect control and ±100 the full control effect; nearly all actives have a fitted effect of over 50% in size
Procedure, shortened: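 Read-out: CellTiter-Glo luminescence measured 30 min after reagent addition at room temperature. Cells were VDR-bla HEK 293T exposed 16 h at 37C, 5% CO2, to compound with 3 nM final calcitriol agonist.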

[3] = qHTS assay to identify small molecule agonists of the NFkB signaling pathway - cell viability counter screen (AID 1159515; calls by dose curve; further: series mostly up to about 61 µM; on the % scale 0 is the no-effect control and ±100 the full control effect; nearly all actives have a fitted effect of over 55% in size)
Procedure, shortened: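 Parallel cytotoxicity counter screen in ME-180 cells carrying an NFkB-response-element beta-lactamase reporter, 2,000 cells/well. Compound exposure lasted 5 hr at 37 C, 5% CO2. Cell viability was quantified by CellTiter-Glo luminescence.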

[4] = qHTS assay to identify small molecule agonists of the endoplasmic reticulum stress response signaling pathway (AID 1159516; active means well fitted activation curve with a large enough effect in the signal ratio in the repeat runs, not every such curve was filed as active; the % refers to the signal ratio; further: on the % scale 0 is the no-effect control and ±100 the full control effect)
Procedure, shortened: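 Using a HeLa line with an ESRE-driven beta-lactamase gene, agonist activity was measured by FRET substrate fluorescence (460 and 530 nm emission) after cells were treated with compounds for 5 hr at 37 C and 5% CO2.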

[5] = qHTS assay to identify small molecule agonists of the endoplasmic reticulum stress response signaling pathway - cell viability counter screen (AID 1159517; calls by dose curve;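 further: HeLa cells carrying an ER stress response element beta-lactamase reporter; series mostly up to about 61 µM; on the % scale 0 is the no-effect control and ±100 the full control effect; nearly all actives have a fitted effect of over 50% in size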)
Procedure, shortened: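 After overnight attachment, ESRE-bla HeLa cells were treated with Tox21 library compounds for 5 hr. CellTiter-Glo luminescence, read 30 min post-addition at room temperature, reported viability.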

[6] = qHTS assay to identify small molecule antagonists of the retinoid-related orphan receptor gamma (ROR-gamma) signaling pathway - cell viability counter screen (AID 1159520); further: on the % scale 0 is the no-effect control and ±100 the full control effect; nearly all actives have a fitted effect of over 50% in size
Procedure, shortened: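 Cytotoxicity was read from cellular ATP (CellTiter-Glo luminescence) after 16 hr at 37 C with 1 uM doxycycline induction. The inducer was added 2 hr after compound transfer to Tet-on ROR gamma CHO cells.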

[7] = target: Nuclear receptor ROR-gamma (Homo sapiens) (UniProt P51449); test: qHTS assay to identify small molecule antagonists of the retinoid-related orphan receptor gamma (ROR-gamma) signaling pathway (AID 1159521)
Procedure, shortened: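 CHO Tet-on RORγ, RORE-luc reporter. Cpd 2 h pre-incubation, then dox hyclate 1 uM final, 16 h, 37 C/5% CO2. ONE-Glo luminescence; decrease = antagonist.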

[8] = qHTS assay to identify small molecule agonists of the AP-1 signaling pathway - cell viability counter screen (AID 1159525; calls by dose curve; further: nearly all actives have a fitted effect of over 55% in size)
Procedure, shortened: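 Intracellular ATP by Cell Titer Glo luminescence (30 min, RT) in the same ME-180 AP-1-bla wells after the 5 h compound exposure at 37 °C. Normalised to tetra n-octyl ammonium bromide and DMSO controls.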

[9] = qHTS assay to identify small molecule agonists of the AP-1 signaling pathway (AID 1159526; calls by dose curve; further: on the % scale 0 is the no-effect control and ±100 the full control effect)
[10] = target: Retinoic acid receptor RXR-alpha (Homo sapiens) (UniProt P19793); test: qHTS assay to identify small molecule agonists of the RXR signaling pathway (AID 1159527; calls by dose curve; further: on the % scale 0 is the no-effect control and ±100 the full control effect; nearly all actives have a fitted effect of over 35% in size)
Retinoic acid receptor RXR-alpha (Homo sapiens), sequence (P19793 whole entry, looked up): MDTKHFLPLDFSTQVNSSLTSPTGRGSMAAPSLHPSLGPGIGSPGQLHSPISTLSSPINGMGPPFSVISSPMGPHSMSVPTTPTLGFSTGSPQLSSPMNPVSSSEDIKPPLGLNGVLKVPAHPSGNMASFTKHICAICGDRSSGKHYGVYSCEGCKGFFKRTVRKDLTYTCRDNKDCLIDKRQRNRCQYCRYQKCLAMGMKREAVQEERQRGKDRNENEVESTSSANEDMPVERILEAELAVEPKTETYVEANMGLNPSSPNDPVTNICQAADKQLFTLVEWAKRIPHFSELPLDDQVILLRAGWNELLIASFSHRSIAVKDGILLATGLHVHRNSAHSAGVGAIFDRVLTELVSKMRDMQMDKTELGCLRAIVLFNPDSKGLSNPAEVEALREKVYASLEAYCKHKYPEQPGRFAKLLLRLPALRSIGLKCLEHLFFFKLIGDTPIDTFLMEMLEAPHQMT
Procedure, shortened: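 Read-out: beta-lactamase FRET ratio (405 nm excitation, 460 and 530 nm emission) after 2 hr substrate loading at room temperature. Cells were RXR-alpha-UAS-bla HEK 293T treated with compounds for 16 hr in 2% charcoal-stripped FBS medium.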

[11] = qHTS assay to identify small molecule agonists of the RXR signaling pathway - cell viability counter screen (AID 1159529)
Procedure, shortened: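 HEK 293T RXRa-bla cells, 2% CS-FBS; 5 h settle; cpd 16 h 37 C, 5% CO2; CellTiter-Glo 30 min RT, luminescence. Tetraoctyl ammonium bromide as positive control.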

[12] = qHTS assay to identify small molecule antagonists of the retinoid acid receptor (RAR) signaling pathway - cell viability counter screen (AID 1159551); further: on the % scale 0 is the no-effect control and ±100 the full control effect; nearly all actives have a fitted effect of over 35% in size
Procedure, shortened: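 ATP-based viability, C3RL4 cells, 6 h at 37 C with 1 uM final retinol co-added after compound; luminescence read 30 min post CellTiter-Glo, RT.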

[13] = qHTS assay to identify small molecule antagonists of the retinoic acid receptor (RAR) signaling pathway (AID 1159552)
Procedure, shortened: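 Cells of the C3RL4 line were seeded, incubated overnight, then dosed with compounds in DMSO followed immediately by retinol (1 uM final). Six hours later luciferase detection reagent went in; signal was measured after 30 min at RT.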

[14] = qHTS assay to identify small molecule agonists of the retinoic acid receptor (RAR) signaling pathway (AID 1159553); further: on the % scale 0 is the no-effect control and ±100 the full control effect
Procedure, shortened: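 Quantitative high-throughput format: the Tox21 10K library was tested on C3RL4 RARE-luciferase cells for 6 hr at 37 C and 5% CO2, with luminescence measured after a 30 min room-temperature reagent step.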

[15] = qHTS assay to identify small molecule antagonists of the estrogen related receptor (ERR) signaling pathway from Tox21 library - cell viability counter screen (AID 1224834); further: on the % scale 0 is the no-effect control and ±100 the full control effect; nearly all actives have a fitted effect of over 30% in size
Procedure, shortened: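 Compounds in DMSO were pinned onto ERR cells that had been incubated for 6 h, and the plates were held at 37 C for 17.5 h. CellTiter-Fluor reagent was then added and fluorescence was measured after 30 min.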

[16] = target: Luciferin 4-monooxygenase (Photinus pyralis) (UniProt P08659); test: qHTS assay to identify small molecule inhibitors of firefly luciferase (AID 1224835); further: series mostly up to about 120 µM; on the % scale 0 is the no-effect control and ±100 the full control effect; nearly all actives have a fitted effect of over 25% in size
Luciferin 4-monooxygenase (Photinus pyralis), sequence (P08659 whole entry, looked up): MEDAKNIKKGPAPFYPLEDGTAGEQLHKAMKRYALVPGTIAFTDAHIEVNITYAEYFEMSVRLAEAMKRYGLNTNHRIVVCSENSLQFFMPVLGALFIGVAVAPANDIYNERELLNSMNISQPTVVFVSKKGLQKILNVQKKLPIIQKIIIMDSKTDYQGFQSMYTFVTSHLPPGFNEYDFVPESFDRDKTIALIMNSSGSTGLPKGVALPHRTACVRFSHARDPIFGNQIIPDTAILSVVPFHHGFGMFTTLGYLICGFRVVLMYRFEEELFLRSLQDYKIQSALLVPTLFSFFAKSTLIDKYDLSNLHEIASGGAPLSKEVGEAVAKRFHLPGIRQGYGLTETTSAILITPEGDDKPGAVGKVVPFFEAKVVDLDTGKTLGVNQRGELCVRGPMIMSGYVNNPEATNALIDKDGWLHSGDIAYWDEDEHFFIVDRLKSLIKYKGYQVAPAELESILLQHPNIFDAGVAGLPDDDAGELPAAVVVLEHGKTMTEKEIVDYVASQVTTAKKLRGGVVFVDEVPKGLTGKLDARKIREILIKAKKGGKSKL
Procedure, shortened: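 Inhibition of purified Photinus luciferase is measured by luminescence. Substrate levels (D-luciferin, ATP) sit at their KM values. Each compound is tested in a concentration series.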

[17] = qHTS assay to identify small molecule agonists of the constitutive androstane receptor (CAR) signaling pathway - cell viability counter screen (AID 1224836); further: series mostly up to about 92 µM; on the % scale 0 is the no-effect control and ±100 the full control effect; nearly all actives have a fitted effect of over 45% in size
Procedure, shortened: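 HepG2-CYP2B6-hCAR, 2500 cells/well, 4 h pre-incubation; cpd 15 conc + PK11195 0.75 uM final; 23 h, 37 C/5% CO2; CellTiter-Fluor, fluorescence.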

[18] = qHTS assay to identify small molecule antagonists of the constitutive androstane receptor (CAR) signaling pathway - cell viability counter screen (AID 1224837); further: series mostly up to about 92 µM; on the % scale 0 is the no-effect control and ±100 the full control effect; nearly all actives have a fitted effect of over 45% in size
Procedure, shortened: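 Cells are seeded, rested 4 hr at 37 C/5% CO2, dosed with compound (15-point series) and 50 nM CITCO, incubated a further 23 hr, and then CellTiter-Fluor reagent is added before fluorescence is read. The line is HepG2 with stable hCAR and CYP2B6-2.2kb.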

[19] = target: Nuclear receptor subfamily 1 group I member 3 (Homo sapiens) (UniProt Q14994); test: qHTS assay to identify small molecule antagonists of the constitutive androstane receptor (CAR) signaling pathway (AID 1224838);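 further: HepG2 cells stably expressing hCAR with CYP2B6 luciferase reporter stimulated by CITCO; on the % scale 0 is the no-effect control and ±100 the full control effect; nearly all actives have a fitted effect of over 40% in size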
Nuclear receptor subfamily 1 group I member 3 (Homo sapiens), sequence (Q14994 whole entry, looked up): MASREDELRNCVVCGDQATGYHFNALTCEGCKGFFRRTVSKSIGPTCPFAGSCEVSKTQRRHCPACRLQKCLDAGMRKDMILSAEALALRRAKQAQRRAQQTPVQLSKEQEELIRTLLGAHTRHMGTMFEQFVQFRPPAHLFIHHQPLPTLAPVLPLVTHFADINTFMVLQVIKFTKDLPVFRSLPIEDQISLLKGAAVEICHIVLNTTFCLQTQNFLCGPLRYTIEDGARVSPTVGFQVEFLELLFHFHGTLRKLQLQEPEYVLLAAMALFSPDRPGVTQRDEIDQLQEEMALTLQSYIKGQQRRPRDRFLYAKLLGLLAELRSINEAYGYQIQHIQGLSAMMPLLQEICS
Procedure, shortened: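 Luminescence from a CYP2B6-2.2kb promoter reporter in hCAR-expressing HepG2 cells reflects CAR signaling. Cells received compounds at 15 concentrations and 50 nM CITCO (final), then incubated 24 h at 37 C/5% CO2.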

[20] = qHTS assay to identify small molecule agonists of the NFkB signaling pathway (AID 1159509; active means well fitted curve in the direction sought with a large enough effect in the signal ratio in the repeat runs, not every such curve was filed as active; the % refers to the signal ratio; further: series mostly up to about 61 µM; on the % scale 0 is the no-effect control and ±100 the full control effect)
Procedure, shortened: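 Beta-lactamase reporter assay run in quantitative high-throughput format on an NF-kB-responsive ME-180 line, with 5 hr compound treatment and a FRET-based blue/green fluorescence readout.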

N#CCC(=O)NN
inactive: outcome [1] | outcome [2] | outcome [3] | outcome [4] | outcome [5] | outcome [6] | outcome [7] | outcome [8] | outcome [9] | Potency [10] | outcome [11] | outcome [12] | outcome [13] | Potency [14] | outcome [15] | Potency [16] | outcome [17] | outcome [18] | Potency [19]

CN(C)CCN(C)CCO
inactive: outcome [1] | outcome [2] | outcome [20] | outcome [3] | outcome [4] | outcome [6] | outcome [7] | outcome [8] | outcome [9] | Potency [10] | outcome [11] | outcome [12] | outcome [13] | Potency [14] | outcome [15] | Potency [16] | outcome [17] | outcome [18] | Potency [19]

COC(C)(OC)OC
inactive: outcome [1] | outcome [2] | outcome [20] | outcome [3] | outcome [4] | outcome [6] | outcome [7] | outcome [8] | outcome [9] | Potency [10] | outcome [11] | outcome [12] | outcome [13] | Potency [14] | Potency [16] | outcome [17] | outcome [18] | Potency [19]

N#Cc1ccccc1O
inactive: outcome [1] | outcome [2] | outcome [20] | outcome [3] | outcome [4] | outcome [6] | outcome [8] | outcome [9] | Potency [10] | outcome [11] | outcome [12] | outcome [13] | Potency [14] | Potency [16] | outcome [17] | outcome [18] | Potency [19]

CC1c2ccccc2CN1NC(=O)c1ccc(Cl)c(S(N)(=O)=O)c1 (stereo unspecified)
inactive: outcome [1] | outcome [2] | outcome [20] | outcome [3] | outcome [4] | outcome [6] | outcome [7] | outcome [8] | outcome [9] | Potency [10] | outcome [11] | outcome [12] | outcome [13] | outcome [15] | Potency [16] | outcome [17] | outcome [18] | Potency [19]

CO[C@@]1(NC(=O)Cc2cccs2)C(=O)N2C(C(=O)O)=C(COC(N)=O)CS[C@@H]21
inactive: outcome [1] | outcome [2] | outcome [20] | outcome [3] | outcome [4] | outcome [6] | outcome [8] | outcome [9] | Potency [10] | outcome [11] | outcome [12] | outcome [13] | Potency [14] | outcome [15] | Potency [16] | outcome [17] | outcome [18] | Potency [19]

O=C1NC(c2ccccc2)(c2ccccc2)C(=O)N1COP(=O)(O)O
inactive: outcome [1] | outcome [2] | outcome [20] | outcome [3] | outcome [4] | outcome [6] | outcome [7] | outcome [8] | outcome [9] | Potency [10] | outcome [11] | outcome [13] | Potency [14] | outcome [15] | Potency [16] | outcome [17] | outcome [18] | Potency [19]

O=C1c2ccccc2C(=O)c2cc(Cl)ccc21
inactive: activity change, negative = cytotoxicity [1] -4.49% [at 5.95 µM] | viability change, negative = cytotoxic [2] -4.02% [at 6.95 µM] | activity, negative = cytotoxic [3] 13.9% [at 6.95 µM] | activation [4] 0.175% [at 6.95 µM] | activity change, negative = cytotoxicity [5] 0.196% [at 6.95 µM] | activity, negative = cytotoxicity [6] 5.88% [at 8.39 µM] | activity change, negative = inhibition [7] 38.6% [at 8.39 µM] | viability change, negative = cytotoxic [8] 1.45% [at 6.97 µM] | activation [9] -9.9% [at 6.97 µM] | activation [10] 2.02% [at 6.98 µM] | activity change, negative = cytotoxicity [11] 5.38% [at 6.97 µM] | activity change, negative = cytotoxicity [12] 3.77% [at 8.39 µM] | activity, negative = inhibition [13] 30% [at 8.39 µM] | activation [14] 2.57% [at 8.36 µM] | viability change, negative = cytotoxic [15] 1.32% [at 8.39 µM] | activity change, negative = inhibition [16] 0.579% [at 10.5 µM] | viability change, negative = cytotoxic [17] -1.2% [at 8.39 µM] | activity change, negative = cytotoxicity [18] 2.26% [at 8.39 µM] | activity, negative = inhibition [19] 54.9% [at 8.39 µM]

Cc1cccc(Cl)c1
inactive: outcome [1] | outcome [2] | outcome [20] | outcome [3] | outcome [4] | outcome [6] | outcome [7] | outcome [8] | outcome [9] | Potency [10] | outcome [11] | outcome [12] | outcome [13] | Potency [14] | outcome [15] | Potency [16] | outcome [17] | outcome [18] | Potency [19]

CCOc1ccccc1OCC1CNCCO1 (stereo unspecified)
inactive: outcome [1] | outcome [2] | outcome [20] | outcome [3] | outcome [4] | outcome [6] | outcome [7] | outcome [9] | Potency [10] | outcome [11] | outcome [12] | outcome [13] | Potency [14] | outcome [15] | Potency [16] | outcome [17] | outcome [18] | Potency [19]

Cc1ccc(N)cc1S(=O)(=O)O
inactive: outcome [1] | outcome [20] | outcome [3] | outcome [4] | outcome [6] | outcome [7] | outcome [8] | outcome [9] | Potency [10] | outcome [11] | outcome [12] | outcome [13] | Potency [14] | outcome [15] | Potency [16] | outcome [17] | outcome [18] | Potency [19]

C=CCCCC
inactive: outcome [1] | outcome [2] | outcome [20] | outcome [3] | outcome [4] | outcome [6] | outcome [7] | outcome [8] | outcome [9] | Potency [10] | outcome [11] | outcome [13] | outcome [15] | Potency [16] | outcome [17] | outcome [18] | Potency [19]

CN1CCOC(c2ccccc2)c2ccccc2C1 (stereo unspecified)
inactive: outcome [1] | outcome [2] | outcome [20] | outcome [3] | outcome [4] | outcome [6] | outcome [8] | outcome [9] | Potency [10] | outcome [11] | outcome [12] | outcome [13] | Potency [14] | outcome [15] | Potency [16] | outcome [17] | outcome [18] | Potency [19]
